mHTT-CaM PPI inh = disrupts binding of mutant huntingtin to calmodulin | P42858 | AID 1671202 | inhibition, % at 15 µM | AlphaScreen His-mHTT/GST-CaM binding, luminescence | 190,000 tested, 3.6% active
Pf apPOL block = Pf-apPOL DNA polymerase inhibition; 210,000 tested, 0.25% active; Recombinant Pf-apPOL, molecular beacon fluorescence, 1.5 h; inhibition, % at 10 µM; AID 1794808
Large screens that a line does not name were inactive. A selection: hits, their analogues and other compounds. The true share with any hit is near 3.5%. Cut-off read from the data, not from the text of the source: active = inhibition above about 50%; inactive = the rest.

Cc1c(NC(=O)c2cc([N+](=O)[O-])ccc2Cl)c(=O)n(-c2ccccc2)n1C	none
CCNC(=O)N(CC)CC(=O)N1CCn2cccc2C1c1ccccc1C (centres undefined)	none
O=C(Nc1c2c(nn1-c1ccc(F)cc1)CS(=O)C2)c1ccco1 (centres undefined)	none
COc1cccc(CN2CCCCC2c2nc(C(C)C)no2)c1 (centres undefined)	none
CSC1=NSC2=NC(=O)/C(=C\c3ccc([N+](=O)[O-])o3)C(=N)N12	mHTT-CaM PPI inh 100.0
CCn1cc2c3c(cccc31)CN(C(=O)Nc1ccccc1OC)CC2	none
OCCNc1nc(NCCc2cccs2)nc2c1cnn2-c1ccc(F)cc1	mHTT-CaM PPI inh 56.4
Cc1noc(-c2nn(C)c3c2CN(C(=O)NC(C)C)CC3)n1	none
CCCn1cc2c3c(cccc31)CN(C(=O)Nc1cc(OC)ccc1OC)CC2	mHTT-CaM PPI inh 73
COc1cccc(Nc2ncc3c(n2)CCN(Cc2ccc(OC(C)C)cc2)C3)c1	mHTT-CaM PPI inh 51
CCc1ccc2c(c1)C1(NN=C(c3ccccc3O)S1)C(=O)N2 (centres undefined)	mHTT-CaM PPI inh 100.0
O=C1OC(c2cccc(Cl)c2)=N/C1=C\c1cccs1	mHTT-CaM PPI inh 53
O=[N+]([O-])c1cc(F)c(N2CCCCCC2)cc1N1CCCC1	mHTT-CaM PPI inh 72.0
O=C(c1ccccc1F)N1CCC2(CC1)NC(=O)N(Cc1ccccc1)C2=O	none
Cc1ccc(-c2nnc(N3CCC(C(=O)NCc4ccccc4)CC3)o2)cc1	none
COc1ccc(Cl)cc1NC(=O)CSC1=C(C#N)C(c2ccco2)C(C(N)=O)=C(C)N1 (centres undefined)	mHTT-CaM PPI inh 54
COc1ccccc1C=C1Oc2c(ccc3c2CN(Cc2cccnc2)CO3)C1=O	none
CCc1ccccc1NC(=O)c1nc(N(C)C)c2c(C)cc(C)nc2n1	none
COc1ccc(C(=O)C(C)OC(=O)CCc2c[nH]c3ccccc23)cc1 (centres undefined)	mHTT-CaM PPI inh 90.4
O=C(NNS(=O)(=O)c1cc(C(F)(F)F)cc(C(F)(F)F)c1)c1cnn(-c2ccccc2)c1C(F)(F)F	none (no result: mHTT-CaM PPI inh)
O=S(=O)(N=C1SCCS1)c1ccccc1	none
CCCn1cc2c3c(cccc31)CN(C(=O)COc1ccccc1)CC2	mHTT-CaM PPI inh 50
COc1cccc(C(=O)NC(c2ccco2)c2cc(Cl)c3cccnc3c2O)c1 (centres undefined)	mHTT-CaM PPI inh 80.1
CC(=O)N(C)CC(=O)N1N=C(c2cccn2C)CC1c1ccc(Cl)cc1 (centres undefined)	mHTT-CaM PPI inh 65.2
CCCCNC(=O)c1c(Cl)nc(Cl)c([N+](=O)[O-])c1Cl	mHTT-CaM PPI inh 94.0
COc1ccc(-n2nc(C(=O)NCC(=O)Nc3ccc(F)cc3)c3ccccc3c2=O)c(OC)c1	mHTT-CaM PPI inh 88
Cc1ccccc1NC(=O)CCC(=O)N1CCCn2nc(-c3cccn3C)cc21	none
C(=C\c1ccco1)/c1nc2ccccc2[nH]1	none
COC(=O)c1cc(Nc2ccccc2F)c2cccc(F)c2n1	none
Cc1nn(Cc2ccc(Cl)cc2)c(C)c1NC(=O)c1noc2c1CCCC2	mHTT-CaM PPI inh 95.7
CC(=O)N1CCc2cc(N3CC(C(=O)Nc4cc(C)ccc4F)CC3=O)ccc21 (centres undefined)	none
O=c1[nH]c(-c2ccc(Br)cc2)cn1-c1ccc(Cl)cc1	mHTT-CaM PPI inh 63
O=C(Cc1ccc(Br)cc1)NCc1cccnc1	none
CC(C)CNC(=O)c1cncc(-c2ccc(F)cc2F)c1	none
O=C(Nc1ccccc1Cl)N(CCc1cccs1)C1CC1	none
CC(C(=O)NCc1cccc(F)c1)N1C(=O)CCCc2ccccc21 (centres undefined)	none
CCN(CC)CCNC1CCCc2c1[nH]c1ccc(C)cc21 (centres undefined)	none
N#Cc1ccc(C(=O)N2CCCC(c3nc(CCNC(=O)C4CC4)cs3)C2)cc1 (centres undefined)	none
CCN(CC)c1nc(-c2ccccc2F)nc2ccccc12	none
Cn1nc(-c2ccccc2)cc1C(=O)NCCn1nc(-c2ccc(Cl)cc2)ccc1=O	none
CCCCOc1ccc(C(=O)Nc2ccc(N3CCCC3=O)cc2)cc1	mHTT-CaM PPI inh 88
CCNC(=O)N1CCCC(c2cccc(C(=O)N3CCCCCC3)c2)C1 (centres undefined)	none
C=C(C)C(=O)OCC1CCC[N+]2(C)CCCCC12 (centres undefined)	none (no result: mHTT-CaM PPI inh)
CC(C)NC(=O)NC1CCN(C(=O)C2CCCC2)C1 (centres undefined)	none
CCCOc1ccc(C(=O)Nc2ccc(N3CCCC3)cc2)cc1	none
COc1cccc(CNC(=O)C2CCN(c3cncnc3N3CCCC3)CC2)c1OC	none
Cc1ccc(Cl)cc1N1CCN(CCCNC(=O)C2(n3cccc3)CCCCC2)CC1	mHTT-CaM PPI inh 86
CCc1ccccc1N1C=C(C#N)S(=O)(=O)c2ccc(F)cc21	none
N#CC1=C(N)Oc2n[nH]c(-c3ccccc3)c2C1c1ccc2c(c1[N+](=O)[O-])OCO2 (centres undefined)	mHTT-CaM PPI inh 51.0
COc1ccc(C)cc1NC(=O)CN1CCC(c2nc(-c3ccc(C)cc3)no2)CC1	none
Cc1ccc(NC(=O)N2CCC3(CC2)Nc2cc(F)ccc2-n2cccc23)cc1F	mHTT-CaM PPI inh 86
CC(NC(=O)Nc1ccc(Cl)c(Cl)c1)c1ccccc1 (centres undefined)	mHTT-CaM PPI inh 73
COc1ccc(/C=C2\C(=O)c3ccccc3C2=C(C#N)C#N)cc1OC	mHTT-CaM PPI inh 92
C[n+]1ccc(/C=C/c2ccccc2F)c2ccccc21	none
O=C(CN1C(=O)C(c2ccc(F)cc2)=NC12CCCC2)Nc1ccc(F)c(Cl)c1	mHTT-CaM PPI inh 100
Cc1cc(C)n2nc(SCC(=O)Nc3ccccc3C(F)(F)F)nc2n1	none
CC(C)(C)c1ccc(C=C2SC(=S)N(CCC(=O)O)C2=O)cc1	none
O=C(Nc1ccccc1Cl)N1CC2CCCN2c2ccccc21 (centres undefined)	mHTT-CaM PPI inh 81.4
CC1(C)CC(=O)C2=C(C1)Nc1nc(-c3ccccc3)nn1C2c1ccc(F)cc1 (centres undefined)	mHTT-CaM PPI inh 78.0
CC(C)CNC(=O)C(=O)Nc1c(O)c2ccccc2[nH]c1=O	none
O=C(c1ccsc1)N1CC(c2nc(-c3cccc(Cl)c3)no2)C1	none
O=C(CNC(=O)c1ccccc1)Nc1cccc(-c2ccn[nH]2)c1	none
Cc1ccc2[nH]c3c(c2c1)CCCC3NCc1ccc(F)cc1 (centres undefined)	mHTT-CaM PPI inh 57
CCCNC(=O)c1c[nH]c2ccc(S(=O)(=O)N3CCCCC3c3cccnc3)cc2c1=O (centres undefined)	none
CCN(CC)c1cc2c(c3c1ccn3C)C1CCC2C1 (centres undefined)	none
O=C1OC(c2ccc(Cl)cc2)=C/C1=C\c1ccco1	none
Cc1ccsc1C(=O)N1CCC(c2nc3ccncc3n2CC(C)C)C1 (centres undefined)	none
Cn1nccc1C(=O)N1CCCC1c1ccc(Cl)cc1 (centres undefined)	none
CC=CC(=O)NCC#CCOc1ccccc1OC	none
CCCN(CC1CC1)c1cc2c(c3c1ccn3C)C1CCC2O1 (centres undefined)	none
Cc1ccc(C)c(S(=O)(=O)N2CCCC(C)(C(=O)NCc3ccccc3)C2)c1 (centres undefined)	none
COc1ccc(CNC(=O)c2cnn3c2NC(c2ccc(OC)cc2)CC3C(F)(F)F)cc1 (centres undefined)	none
COc1ccc(Nc2ncc3c(n2)CCN(Cc2cc(Br)cs2)C3)cc1	mHTT-CaM PPI inh 66
COc1cccc(-n2c(N3CCCC(C(=O)NCC4CC4)C3)nc3ccsc3c2=O)c1 (centres undefined)	none

Screens (PubChem BioAssay)
